This is an account of results in PubChem BioAssay (NCI).

About 79,000 compounds went through this panel and 15% of them were active in at least one assay; those are over-represented in the sample as a whole. Values without a mark were called inactive. Calls of active or inactive are those of the source. No stated cut-off is given here; in the data, active means growth inhibition above about 70%; inactive means the rest.

The nature of assay [1]: NCI Yeast Anticancer Drug Screen. Data for the rad50 strain (AID 155).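 Further: 0% = growth of vehicle-only cultures of the same strain.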 Particulars: S. cerevisiae rad50 strain growth inhibition, active compounds read high. In a few lines: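 Compounds were tested on a yeast strain with an engineered DNA damage repair alteration; the reported value is growth inhibition normalised to vehicle treatment.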
A short description of assay [2]: NCI Yeast Anticancer Drug Screen. Data for the mec2-1 strain (AID 157). The settings on record: S. cerevisiae mec2-1 strain, active compounds read high. In a few lines: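 Each compound was tested on mec2-1 yeast, a strain altered in DNA damage repair or cell cycle control. Growth inhibition is reported relative to vehicle.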
Assay [3] in a line: NCI Yeast Anticancer Drug Screen. Data for the sgs1 mgt1 strain (AID 161).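 Further: 0% = growth of cultures given vehicle only.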 Particulars: S. cerevisiae sgs1 mgt1 strain, active compounds read high. The procedure, abridged:
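Read-out: growth inhibition vs vehicle controls. Cells: mutant yeast strain deficient in DNA damage repair.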

Assay [4] can be described thus: NCI Yeast Anticancer Drug Screen. Data for the cln2 rad14 strain (AID 165).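 Further: 0% = growth equal to vehicle treated cultures.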 Particulars: S. cerevisiae cln2 rad14 strain, active compounds read high. The procedure, abridged:
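Test compounds were added to cln2 rad14 yeast cultures; inhibition of growth was then determined by comparison with vehicle treatment.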

A short description of assay [5]: NCI Yeast Anticancer Drug Screen. Data for the bub3 strain (AID 167). The settings on record: S. cerevisiae bub3 mutant strain, active compounds read high. The procedure, abridged:
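Growth of a checkpoint-deficient yeast mutant is measured after compound exposure. Values represent inhibition relative to vehicle.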

The nature of assay [6]: NCI Yeast Anticancer Drug Screen. Data for the mlh1 rad18 strain (AID 175). The settings on record: S. cerevisiae mlh1 rad18 strain growth inhibition, active compounds read high. In a few lines:
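Inhibition values reflect reduced growth of mutant yeast versus vehicle-treated controls following compound exposure; the mutations affect DNA damage repair.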

[7] abbreviates: at 5.0 µM (retest, dose inferred, filed as 0.5).
Where [8] appears, read: at 50.0 µM (retest, dose inferred, filed as 5.0).

Consider `CC(C)CCCCCCCCCCCCC(=O)NCC(=O)NC1C(O)C(O)C(Nc2ncnc3nc[nH]c23)OC1C(O)CO` (stereo unspecified), for which the growth inhibition in assay [1] (setting [7]) is 25%; in assay [1] (setting [8]), 53%; in assay [1] (at 50.0 µM), 34.5%; in assay [2] (setting [7]), 26%; in assay [2] (setting [8]), 46%; in assay [2] (at 50.0 µM) it was 25.9%. Moreover, the growth inhibition is 7% in assay [3] (setting [7]); 43% in assay [3] (setting [8]); 52.2% in assay [3] (at 50.0 µM); 5% in assay [4] (setting [7]); -14% in assay [4] (setting [8]); 47.9% in assay [4] (at 50.0 µM). Further, the growth inhibition in assay [5] (setting [7]) is 18%; in assay [5] (setting [8]) it was 63%; in assay [5] (at 50.0 µM), 52.4%; in assay [6] (setting [7]), 44%; in assay [6] (setting [8]) it was 63%; in assay [6] (at 50.0 µM), 53.9%.

Regarding `COC(=O)C(=O)C(/C=N/C(=S)NCCc1ccc(OC)c(OC)c1)=C(/O)c1ccc([N+](=O)[O-])cc1`, the growth inhibition is 3% in assay [1] (setting [7]); 15% in assay [1] (setting [8]); 0.3% in assay [1] (at 50.0 µM); -5% in assay [2] (setting [7]); -3% in assay [2] (setting [8]); -7.95% in assay [2] (at 50.0 µM). The growth inhibition in assay [3] (setting [7]) was 13%; in assay [3] (setting [8]), 1%; in assay [3] (at 50.0 µM), 19.4%; in assay [4] (setting [7]), 20%; in assay [4] (setting [8]), -11%; in assay [4] (at 50.0 µM), 30.9%. Further, the growth inhibition was 6% in assay [5] (setting [7]); -13% in assay [5] (setting [8]); 15.4% in assay [5] (at 50.0 µM); -3% in assay [6] (setting [7]); 8% in assay [6] (setting [8]); -9.7% in assay [6] (at 50.0 µM).

As for `CN(NC1OC(=O)c2ccccc21)c1ccc(C(F)(F)F)cc1[N+](=O)[O-]` (stereo unspecified), the growth inhibition in assay [1] (setting [7]) was 46%; in assay [1] (setting [8]), 39%; in assay [1] (at 50.0 µM), 65.7%; in assay [2] (setting [7]) it was 33%; in assay [2] (setting [8]), 36%; in assay [2] (at 50.0 µM), 54.2%. In addition, the growth inhibition in assay [3] (setting [7]) was 43%; in assay [3] (setting [8]), 49%; in assay [3] (at 50.0 µM) it was 55.1%; in assay [4] (setting [7]), 25%; in assay [4] (setting [8]) it was 31%; in assay [4] (at 50.0 µM), 71.2% (active). Moreover, the growth inhibition in assay [5] (setting [7]) is 43%; in assay [5] (setting [8]), 69%; in assay [5] (at 50.0 µM), 36.2%; in assay [6] (setting [7]) it was 47%; in assay [6] (setting [8]), 48%; in assay [6] (at 50.0 µM), 54.5%.

Consider `O=C(NCCCN1CC2CCCC2C1)C(C1CCCCC1)C1CCCCC1` (stereo unspecified), for which the growth inhibition in assay [1] (setting [7]) is -5%; in assay [1] (setting [8]) it was 94% (active); in assay [1] (at 50.0 µM), 99.6% (active); in assay [2] (setting [7]) it was -12%; in assay [2] (setting [8]), 76% (active); in assay [2] (at 50.0 µM) it was 99.5% (active). In addition, the growth inhibition was -9% in assay [3] (setting [7]); 92% (active) in assay [3] (setting [8]); 99.5% (active) in assay [3] (at 50.0 µM); 0% in assay [4] (setting [7]); 98% (active) in assay [4] (setting [8]); 99.2% (active) in assay [4] (at 50.0 µM). The growth inhibition in assay [5] (setting [7]) is -22%; in assay [5] (setting [8]) it was 99% (active); in assay [5] (at 50.0 µM), 99.5% (active); in assay [6] (setting [7]), -3%; in assay [6] (setting [8]), 96% (active); in assay [6] (at 50.0 µM) it was 99.5% (active).

For the compound `Oc1ccc(O)c2nc3ccccc3nc12`, the growth inhibition in assay [1] (setting [7]) was 20%; in assay [1] (setting [8]), 97% (active); in assay [1] (at 50.0 µM) it was 50.8%; in assay [2] (setting [7]) it was 3%; in assay [2] (setting [8]), 97% (active); in assay [2] (at 50.0 µM), 33.8%. The growth inhibition in assay [3] (setting [7]) was 8%; in assay [3] (setting [8]) it was 98% (active); in assay [3] (at 50.0 µM), 24.1%; in assay [4] (setting [7]), 2%; in assay [4] (setting [8]), 98% (active); in assay [4] (at 50.0 µM) it was -1.85%. In addition, the growth inhibition is 6% in assay [5] (setting [7]); 98% (active) in assay [5] (setting [8]); 68.2% in assay [5] (at 50.0 µM); 24% in assay [6] (setting [7]); 97% (active) in assay [6] (setting [8]); 76.4% (active) in assay [6] (at 50.0 µM).

As for `N#CC(C#N)=C(C1CC1)C1CC1`, the growth inhibition in assay [1] (setting [7]) is -76%; in assay [1] (setting [8]) it was 96% (active); in assay [1] (at 50.0 µM), 0.4%; in assay [2] (setting [7]) it was -42%; in assay [2] (setting [8]) it was 94% (active); in assay [2] (at 50.0 µM), -2.5%. Also, the growth inhibition was -47% in assay [3] (setting [7]); 96% (active) in assay [3] (setting [8]); -1.9% in assay [3] (at 50.0 µM); -56% in assay [4] (setting [7]); 92% (active) in assay [4] (setting [8]); 41.4% in assay [4] (at 50.0 µM). Besides, the growth inhibition in assay [5] (setting [7]) is -59%; in assay [5] (setting [8]) it was 93% (active); in assay [5] (at 50.0 µM), 11.8%; in assay [6] (setting [7]), -95%; in assay [6] (setting [8]), 94% (active); in assay [6] (at 50.0 µM), -21.9%.

Take `CC(CCC(=O)O)(c1cc(Br)c(O)c(Br)c1)c1cc(Br)c(O)c(Br)c1`: the growth inhibition was 19% in assay [1] (setting [7]); 91% (active) in assay [1] (setting [8]); 90.8% (active) in assay [1] (at 50.0 µM); -1% in assay [2] (setting [7]); 72% (active) in assay [2] (setting [8]); 90% (active) in assay [2] (at 50.0 µM). Moreover, the growth inhibition is -2% in assay [3] (setting [7]); 75% (active) in assay [3] (setting [8]); 81.5% (active) in assay [3] (at 50.0 µM); -16% in assay [4] (setting [7]); 75% (active) in assay [4] (setting [8]); 92.4% (active) in assay [4] (at 50.0 µM). Also, the growth inhibition in assay [5] (setting [7]) is -3%; in assay [5] (setting [8]), 78% (active); in assay [5] (at 50.0 µM), 88.6% (active); in assay [6] (setting [7]), -14%; in assay [6] (setting [8]), 87% (active); in assay [6] (at 50.0 µM) it was 90.4% (active).
